TDP1 cell noCPT – qHTS for Inhibitors of human tyrosyl-DNA phosphodiesterase 1 (TDP1): qHTS in cells in absence of CPT; DT40 Tdp1-/- hTDP1 cells, no CPT, ATP luminescence, 48 h; Potency, µM (top dose mostly 46.2 µM), without a hit: at the highest dose activity change, negative = growth inhibition, hits mostly inhibitors; 420,000 tested, 15% active; AID 686978, 2013; also: potency is read from the fitted curve at half-maximal effect; % is scaled to controls: 0 for no effect and ±100 for the full control effect; nearly all actives have a fitted effect of over 55% in size
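A cellular qHTS used chicken DT40 cells lacking endogenous Tdp1 but carrying stably transfected human TDP1. Compounds were applied without camptothecin, and cell growth kinetics were judged by ATP-dependent luminescence after ≥48 hr.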
miR-21 reporter – qHTS Assay for Modulators of miRNAs and/orActivators of miR-21; HeLa miR-21 FLuc reporter, luciferase, 48 h; Potency, µM (series often up to 38.3 µM), without a hit: top-dose activity change, positive = activation, actives largely listed as activators; 340,000 tested, under 10 active;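 also: % of control where 0% means no effect; miR-21 action dims this reporter so a rising signal means less miR-21 action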
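HeLa cells stably expressing CMV-driven firefly luciferase with a downstream miR-21 binding sequence, endogenously expressing miR-21, were treated with titrations (up to about 40uM final) for 48 hours at 37 degree Celsius. Luciferase luminescence was read after lysis.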
uPA generation – qHTS for Inhibitors of Cell Surface uPA Generation; cell surface uPA generation assay, qHTS; Potency, µM (doses to about 38.3 µM), without a hit: top-dose activity change, negative = inhibition, usual class: inhibitors; 330,000 tested, 0.31% active; active = well fitted inhibition curve with a large enough effect; inconclusive = small, poorly fitted or top-dose-only effect; inactive = no such curve, though single readings can be large or run the other way; tested in mouse RAW 264.7 cells; also: potency is read from the fitted curve at half-maximal effect; % is scaled to controls: 0 for no effect and ±100 for the full control effect; nearly all actives have a fitted effect of over 55% in size
TDP1 cell CPT – qHTS for Inhibitors of human tyrosyl-DNA phosphodiesterase 1 (TDP1): qHTS in cells in presence of CPT. chicken DT40 Tdp1-/-;hTDP1 cells + 20 nM CPT, ATP luminescence, 48 h. Potency, µM (top dose mostly 46.2 µM), for inactives: top-dose activity change, negative = growth inhibition, actives largely listed as inhibitors. 420,000 tested, 12% active. AID 686979, 2013; also: potency is read from the fitted curve at half-maximal effect; % is scaled to controls: 0 for no effect and ±100 for the full control effect; nearly all actives have a fitted effect of over 55% in size
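Chicken DT40 Tdp1-/- cells complemented with human TDP1, 400 cells/well, exposed to compounds plus 20 nM camptothecin for at least 48 h at 37 C; viability read as ATP content by CellTiter-Glo luminescence.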
TDP1 block – qHTS Assay for Inhibitors of Tyrosyl-DNA Phosphodiesterase (TDP1) | Tyrosyl-DNA phosphodiesterase 1 (Homo sapiens), Q9NUW8 | recombinant TDP1, AlphaScreen DNA substrate cleavage | Potency, µM (top dose mostly 130 µM), for the others: at the highest dose activity change, negative = inhibition, usual class: inhibitors | 350,000 tested, 0.28% active; also: potency is read from the fitted curve at half-maximal effect; % is scaled to controls: 0 for no effect and ±100 for the full control effect; nearly all actives have a fitted effect of over 40% in size
Target sequence (Q9NUW8 whole entry, looked up): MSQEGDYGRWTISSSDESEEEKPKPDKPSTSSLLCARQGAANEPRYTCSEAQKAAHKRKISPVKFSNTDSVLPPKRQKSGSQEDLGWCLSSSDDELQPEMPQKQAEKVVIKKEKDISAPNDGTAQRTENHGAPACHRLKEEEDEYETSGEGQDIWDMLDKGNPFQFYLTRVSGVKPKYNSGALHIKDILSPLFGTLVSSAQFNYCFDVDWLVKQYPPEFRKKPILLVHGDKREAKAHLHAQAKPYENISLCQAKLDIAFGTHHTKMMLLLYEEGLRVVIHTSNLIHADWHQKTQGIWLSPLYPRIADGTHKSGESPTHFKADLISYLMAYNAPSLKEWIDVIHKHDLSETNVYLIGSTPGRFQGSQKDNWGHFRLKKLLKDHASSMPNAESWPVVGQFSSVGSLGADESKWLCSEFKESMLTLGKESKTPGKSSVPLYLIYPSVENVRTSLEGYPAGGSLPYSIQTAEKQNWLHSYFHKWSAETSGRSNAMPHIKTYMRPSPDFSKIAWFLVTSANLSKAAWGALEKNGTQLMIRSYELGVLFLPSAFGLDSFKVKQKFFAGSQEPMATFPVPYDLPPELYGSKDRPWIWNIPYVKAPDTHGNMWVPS
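AlphaScreen read-out: signal falls as enzyme removes the 3' tyrosine-FITC from a 5'-biotinylated DNA oligo (15 nM, 5 min, RT). Enzyme was E. coli-made recombinant Tdp1 at 1 nM, exposed to compound for 15 min beforehand; beads 10 ug/ml, 10 min.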
An asterisk follows results filed as active; ? = inconclusive; · = no result shown. Hits are enriched below; roughly 16% of the tested compounds scored in any of these assays. Unless noted, calls follow the shape of the dose curve; as a rule, active = well fitted curve in the direction sought with a large enough effect; inconclusive = small, poorly fitted or top-dose-only effect, or another doubt; inactive = no such curve, though single readings can be large; an effect the other way counts as inactive or inconclusive.

SMILES	TDP1 cell noCPT	miR-21 reporter	uPA generation	TDP1 cell CPT	TDP1 block
CCN(CC)CCSc1nnc2c3ccccc3n(CCc3ccccc3)c2n1	?	19.8%	?	?	·
O=C(NCc1cc(C(F)(F)F)cc(C(F)(F)F)c1)c1cc(-c2cc(F)ccc2OCC2CCCO2)n[nH]1 (stereo unspecified)	5.1%	·	·	-14.8%	·
CCOC(=O)c1ccc(N(CCC2CO2)S(=O)(=O)c2ccc(C)cc2)cc1 (stereo unspecified)	?	·	-9.0%	?	·
COc1ccccc1NC(=O)C1=C(C)Nc2nnnn2C1c1ccccc1OC (stereo unspecified)	-7.6%	-4.3%	4.1%	6.2%	6.8%
CC(C)c1ccc(NC(=O)CCCc2nc(-c3ccc(Cl)cc3)no2)cc1	-22.5%	-0.9%	·	-25.4%	0.5%
Cc1n[nH]c(C)c1CCC(=O)N/N=C/c1cccs1	6.8%	-1.2%	3.2%	0.2%	-1.4%
CC(=O)N1c2ccc(S(=O)(=O)NCCC(=O)Nc3ccc(Br)c(C)c3)cc2CC1C (stereo unspecified)	5.17µM*	27.4%	·	8.2µM*	0.0%
COc1ccc(CC(NC(C)=O)C(=O)NC2CCN(S(=O)(=O)c3cccc4ccccc34)CC2)cc1OC (stereo unspecified)	-13.1%	-2.5%	-6.4%	-20.6%	2.0%
Cc1cc(C(C)(C)C)cc(CN2CCN(S(=O)(=O)c3cccs3)CC2)c1O	0.184µM*	·	·	-6.5%	·
CCOC(=O)CCSCC(=O)Nc1cc(C)on1	2.4%	-7.5%	3.9%	-1.8%	7.8%
COc1cc(-c2noc(-c3ccc(NCC4CCCO4)c([N+](=O)[O-])c3)n2)cc(OC)c1OC (stereo unspecified)	3.66µM*	-14.7%	·	7.31µM*	8.6%
Cn1c(NC(=O)C[n+]2cc(-c3ccc(Cl)c(Cl)c3)n3c2CCC3)cc(=O)n(C)c1=O	?	-1.2%	2.8%	-17.5%	0.0%
CCc1cc(-c2nnn(CCC3COCCO3)c2CC)ccc1-c1cn(Cc2ccccc2)nn1 (stereo unspecified)	20.6µM*	·	·	16.4µM*	·
COc1cc(OC)cc(-c2c(Sc3ccccc3)c3cc(-c4ccc(OC)c(F)c4)ccc3n2C)c1	-7.1%	·	·	-8.7%	·
COc1cc([N+](=O)[O-])ccc1NC(=S)Nn1cnnc1	8.2%	-0.8%	1.1%	-23.5%	6.9%
O=C(CN1CCN(Cc2ccccc2)CC1)N1CCCc2c1c(=O)oc1ccc(O)cc21	?	29.3%	·	23.1µM*	4.4%
COc1cccc(Nc2nc(-c3cccnc3)cs2)c1	?	-26.7%	-26.2%	?	5.2%
CN1CCN(NC(=O)c2cc(-c3ccc(Cl)s3)nc3ccccc23)CC1	14.6µM*	-2.2%	-5.8%	?	7.8%
Cn1c(=O)c2c(nc(CN3CCN(c4ccccc4F)CC3)n2Cc2ccc(F)cc2)n(C)c1=O	10.3µM*	-10.8%	·	10.3µM*	7.0%
COc1ccc(/C=C2\SC(=S)N(CCC(=O)N3CCCCC3CCO)C2=O)cc1 (stereo unspecified)	?	1.2%	-17.4%	?	2.0%
C[C@@H]1CC[C@]2(C(=O)O)CC[C@]3(C)C(=CCC4[C@]56CC[C@@](O)(OC5)C(C)(C)C6CC[C@]43C)C2[C@H]1C (stereo partly specified)	18.4µM*	·	-18.0%	13µM*	·
CCn1cc(C=O)c2cc(S(=O)(=O)N3CCOCC3)ccc21	-0.9%	-12.9%	-0.3%	3.5%	-2.5%
O=C(Nc1ccc2[nH]ncc2c1)c1ccc(F)cc1	-12.4%	-14.1%	-11.7%	1.3%	·
COCCNC(=O)/C(C#N)=C/c1c(F)cccc1Cl	10.3µM*	-11.1%	-7.3%	?	2.6%
O=C(CSc1nnc(-c2ccccc2)c(-c2ccccc2)n1)NCC1CCCO1 (stereo unspecified)	?	·	3.5%	-5.6%	2.9%
SMILES	TDP1 cell noCPT	miR-21 reporter	uPA generation	TDP1 cell CPT	TDP1 block
CNC(=O)c1ccc(CSc2nc3cccnc3n2Cc2cccc(F)c2)cc1	18.4µM*	-7.9%	·	3.66µM*	5.0%
COc1ccc(OC)c(NC(=O)CCN2CCCC(C)C2)c1 (stereo unspecified)	-23.5%	-4.8%	4.0%	0.2%	8.2%
N#Cc1ccccc1S(=O)(=O)N1CCN(C(=O)c2cn(-c3ccccc3)nc2-c2cccnc2)CC1	-18.6%	·	-29.9%	-2.0%	-0.8%
Cc1nc2c(F)c(F)c(C(F)(F)F)c(F)c2[nH]1	20.6µM*	3.2%	-2.7%	?	4.2%
Cc1ccc(C)c(N2CCN(S(=O)(=O)CC34CCC(CC3=O)C4(C)C)CC2)c1 (stereo unspecified)	-24.1%	-6.1%	7.7%	?	1.0%
COc1ccc(CC(=O)NCCc2csc(-c3cccc(C)c3)n2)cc1	?	-8.0%	·	?	8.8%
CC1=CC(C)(C)N(C(=O)CNC2CCCC2)c2cc(C)ccc21	25.9µM*	-2.5%	-17.5%	?	10.1%
CCOC(=O)C1CCN(C(=O)CCNS(=O)(=O)c2ccc3c(c2)CCN3C(=O)CC)CC1	1.2%	-1.2%	-14.6%	-3.2%	4.1%
O=C(CSCc1cc(=O)n2nc(C3CC3)sc2n1)Nc1ccc(F)cc1	10.5%	-2.7%	17.7%	-8.3%	4.4%
CCOC(=O)c1cnc(-n2cc(C)cn2)nc1Nc1ccccc1OCC	6.51µM*	-4.7%	2.0%	10.3µM*	3.8%
Cc1cc(C(=O)CSc2nnnn2-c2ccccc2)c(C)n1CCc1ccccc1	?	-0.6%	3.5%	-7.2%	6.6%
O=C(O)c1ccc(CN2C[C@@H](CO)O[C@@H](n3cnc4c(Nc5ccccc5)ncnc43)C2)cc1	-0.5%	·	·	-1.2%	·
Oc1cc(CNCc2ccccc2)c(O)cc1CNCc1ccccc1	13µM*	·	-0.7%	?	·
CCOc1cc(N2CCOCC2)c(OCC)cc1NC(=O)COC(=O)c1ccc([N+](=O)[O-])o1	-27.0%	·	-0.5%	1.9%	-7.1%
O=C(N/N=C/C(Cl)=C/c1ccccc1)c1cnccn1	13µM*	-35.6%	-8.6%	16.4µM*	2.4%
CCOc1ccc(N=C2Sc3nc4ccc(C)cc4cc3CN2CCOC)cc1	?	-0.7%	2.7%	?	4.9%
CCCOc1ccc2oc(=O)c3c(c2c1)CCCN3C(=O)CN(C)Cc1ccccc1	20.6µM*	3.7%	-3.1%	?	6.9%
Cn1c(=O)c2c(nc(SCC(=O)NC3CCCC3)n2C)n(C)c1=O	1.7%	-1.0%	-0.1%	-0.1%	-3.0%
CCOC(CCNC(=O)c1cc(-c2cccs2)nc2ccccc12)OCC	?	9.6%	1.9%	20.6µM*	·
CC1CCC(C(=O)NC(C(=O)N2CCc3ccccc3C2)C(C)C)CC1 (stereo unspecified)	?	-5.6%	1.7%	16.4µM*	0.0%
Cc1ccccc1C=Nc1ccccc1C(N)=O	4.61µM*	18.8%	-6.1%	5.17µM*	4.5%
O=C(CCS(=O)(=O)c1ccccc1)Nc1nc2c(s1)COc1ccccc1-2	4.61µM*	19.1%	?	4.11µM*	3.7%
